The values below come from PubChem BioAssay AID2615 (Southern Research Specialized Biocontainment Screening …, 2010).

Calls of active or inactive are those of the source. How the calls were made is not given here.

This experiment in a line: SV40 cytopathic effect inhibition and cytotoxicity, confirmation, SV40 T antigen inhibitor project, BSC cells (AID 2615). The following applies: BSC cells SV40 infection, CPE inhibition; viability, at 100 µM, stronger effect = lower value. Background: Damage to the host cells serves as the signal in cytopathic effect assays.

Take `COc1ccc(CC2NCCc3cc(OC)c(OC)cc32)cc1OC` (configuration not stated): the outcome was inactive and the viability (usually a read-out of living cells in per cent, often relative to untreated cells) is 201%.
